Only some compounds are listed: those with a hit (about 31% of all), similar ones and a draw of the others.
CYP2C19 inhib = blockers of cytochrome P450 2C19 activity – biochemical, luminescence, ADME assay, primary screen | P33261 | CYP2C19 Supersomes, luciferin-H EGE luminescence, 30 min | inhibition, % at 5 µM | 96,000 compounds, 21% hits;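 active = CYP2C19 inhibition above a set limit at 5 µM in the primary screen, cut at about 50% in these data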;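 note: plate controls were negative control wells for no effect and 2.5 mM tranylcypromine positive control for full effect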
CYP2C19 act = human CYP2C19 activators, primary screen, biochemical, luminescence; Cytochrome P450 2C19 (Homo sapiens), P33261; recombinant CYP2C19, luciferin-H EGE luminescence; stronger effect = higher value; 0 = fully inhibited enzyme, 1 = untreated enzyme; activation factor at 5 µM; 96,000 tested, under 10 active; AID 1025, 2008;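 active = activation factor of at least 2 at 5 µM in the primary screen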;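 note: 0 = wells with 2.5 mM tranylcypromine and 1 = vehicle-only wells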
CYP2C9 inh = blockers of cytochrome P450 2C9 activity – biochemical, luminescence, ADME assay, primary screen. AID 777, 2007. 96,000 compounds, 20% hits. P11712. inhibition, % at 5 µM. CYP2C9 Supersomes, luciferin-H conversion;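 active = blocking of liver enzyme CYP2C9 beyond about 50% at 5 µM, limit read from the data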
PLAP activator = PLAP enzyme activators, biochemical, luminescence, HTS; Alkaline phosphatase, placental type (Homo sapiens), P05187; purified PLAP enzyme, luminescent substrate read-out; stronger effect = higher value; activation fold at 20 µM; 96,000 compounds, 1.2% hits; in the data active = activation fold above about 2
Target sequence (P05187 whole entry, looked up): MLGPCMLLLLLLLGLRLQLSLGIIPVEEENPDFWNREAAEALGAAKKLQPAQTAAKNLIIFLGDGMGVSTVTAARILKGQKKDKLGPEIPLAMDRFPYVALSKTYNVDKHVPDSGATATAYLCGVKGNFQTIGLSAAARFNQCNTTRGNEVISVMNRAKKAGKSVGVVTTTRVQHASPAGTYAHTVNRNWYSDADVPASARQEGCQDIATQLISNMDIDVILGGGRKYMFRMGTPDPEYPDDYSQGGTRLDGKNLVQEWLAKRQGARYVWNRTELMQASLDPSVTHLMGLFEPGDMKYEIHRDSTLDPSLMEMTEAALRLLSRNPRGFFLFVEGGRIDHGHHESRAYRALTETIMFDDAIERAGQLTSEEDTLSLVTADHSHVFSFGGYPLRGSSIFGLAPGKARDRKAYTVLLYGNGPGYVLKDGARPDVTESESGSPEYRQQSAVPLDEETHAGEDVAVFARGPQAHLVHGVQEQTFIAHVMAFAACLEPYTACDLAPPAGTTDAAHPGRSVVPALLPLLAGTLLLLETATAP
CYP2C9 activ = human CYP2C9 activators, primary screen, biochemical, luminescence | Cytochrome P450 2C9 (Homo sapiens), P11712 | recombinant CYP2C9, luciferin-H conversion; stronger effect = higher value; factor 1 = untreated enzyme, 0 = blocked | activation factor at 5 µM | 96,000 compounds, 1.4% hits | AID 1024, 2008;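 active = activation factor of 2 or more for CYP2C9 at a 5 µM dose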;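 note: 0 = sulfaphenazole-blocked wells and 1 = vehicle-only wells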
Active calls of the source: *.

How did CCc1nccn1S(=O)(=O)c1cc(Br)ccc1OC do in these assays?
CYP2C19 inhib: 97*; CYP2C19 act: 0; CYP2C9 inh: -14; PLAP activator: 1.1; CYP2C9 activ: 1.1

What do the screens show for `Cc1c(C(=O)Nc2ccccc2)sc2nc(-c3ccccc3)cn12`?
CYP2C19 inhib: 70*; CYP2C19 act: 0.3; CYP2C9 inh: 76*; PLAP activator: 0.4; CYP2C9 activ: 0.2

How did COC(=O)c1ccc(S(=O)(=O)NCc2cccc(OC)c2)n1C do in these assays?
CYP2C19 inhib: 60*; CYP2C19 act: 0.4; CYP2C9 inh: 28; PLAP activator: 0.9; CYP2C9 activ: 0.7

Results for CCc1ccccc1N1CSC2=C(C#N)C(c3cc(OC)c(OC)cc3OC)CC(=O)N2C1 (stereo not given) ?
CYP2C19 inhib: 23; CYP2C19 act: 0.8; CYP2C9 inh: 39; PLAP activator: 1.7; CYP2C9 activ: 0.6

Results for COc1ccc(N2CC(C(=O)Nc3ccc(S(=O)(=O)Nc4nc(C)cc(C)n4)cc3)CC2=O)cc1 (stereo not given) ?
CYP2C19 inhib: -7; CYP2C19 act: 1.1; CYP2C9 inh: -7; PLAP activator: 1.2; CYP2C9 activ: 1.1

Results for O=C1CC(c2ccco2)Cc2nc(NCC3CCCO3)ncc21 (stereo not given) ?
CYP2C19 inhib: 12; CYP2C19 act: 0.9; CYP2C9 inh: 4; PLAP activator: 1; CYP2C9 activ: 1

What do the screens show for `CCOC(=O)C1=C(C)NC(=O)NC1/C(C)=C/c1ccccc1` (stereo not given)?
CYP2C19 inhib: 78*; CYP2C19 act: 0.2; CYP2C9 inh: 69*; PLAP activator: 0.9; CYP2C9 activ: 0.3

Results for O=C(OC(C(=O)NCc1ccc2c(c1)OCO2)c1ccc(Cl)cc1)c1ccco1 (stereo not given) ?
CYP2C19 inhib: 85*; CYP2C19 act: 0.2; CYP2C9 inh: 98*; PLAP activator: 0.7; CYP2C9 activ: 0

What do the screens show for `O=C(NCc1cc(C(F)(F)F)cc(C(F)(F)F)c1)C1CC(c2cccc([N+](=O)[O-])c2)=NO1` (stereo not given)?
CYP2C19 inhib: -4; CYP2C19 act: 1; CYP2C9 inh: -22; PLAP activator: 1.1; CYP2C9 activ: 1.2

What do the screens show for `C=CCn1c(SCc2ccc3c(c2)OCO3)nc2scc(-c3ccco3)c2c1=O`?
CYP2C19 inhib: 43; CYP2C19 act: 0.6; CYP2C9 inh: 25; PLAP activator: 0.9; CYP2C9 activ: 0.8

What do the screens show for `CCOc1ccc(NC(=O)Cn2nnc(C(=O)NCCc3ccc(OC)c(OC)c3)c2N)cc1`?
CYP2C19 inhib: 32; CYP2C19 act: 0.7; CYP2C9 inh: 79*; PLAP activator: 0.7; CYP2C9 activ: 0.2

Results for CC1=[N+]([O-])C(C)(C)C(C)N(O)C1=O (stereo not given) ?
CYP2C19 inhib: -16; CYP2C19 act: 1.2; CYP2C9 inh: -12; PLAP activator: 1; CYP2C9 activ: 1.1

What do the screens show for `O=c1[nH]cnc2scc(-c3ccc(F)cc3)c12`?
CYP2C19 inhib: 46; CYP2C19 act: 0.5; CYP2C9 inh: -39; PLAP activator: 0.9; CYP2C9 activ: 1.4

How did CCN1C(=O)c2cccc3c(NC(=O)c4ccc5c(c4)OCCO5)ccc1c23 do in these assays?
CYP2C19 inhib: -10; CYP2C19 act: 1.1; CYP2C9 inh: 3; PLAP activator: 1; CYP2C9 activ: 1

What do the screens show for `CCc1ccccc1NC(=O)Cn1nnc(-c2cccnc2)n1`?
CYP2C19 inhib: 96*; CYP2C19 act: 0; CYP2C9 inh: 15; PLAP activator: 0.8; CYP2C9 activ: 0.9

What do the screens show for `CC(C)(C)C(=O)CSc1nc2ncc(Br)cc2[nH]1`?
CYP2C19 inhib: 91*; CYP2C19 act: 0.1; CYP2C9 inh: 46; PLAP activator: 1.2; CYP2C9 activ: 0.5

How did Cc1cc2c(cc1C)N(CC(=O)N1CCCC1)C(=O)CC(c1ccccc1)=N2 do in these assays?
CYP2C19 inhib: 35; CYP2C19 act: 0.7; CYP2C9 inh: 68*; PLAP activator: 1.7; CYP2C9 activ: 0.3

Results for Cc1ccc(-c2nnc3ccc(SCC(=O)N4CCc5ccccc54)nn23)cc1 ?
CYP2C19 inhib: 20; CYP2C19 act: 0.8; CYP2C9 inh: 100*; PLAP activator: 0.9; CYP2C9 activ: 0

Screening data: PubChem BioAssay, Sanford-Burnham Center for Chemical Genomics
